Measured values published in the supplement of paper PMC3334620.
Whole data set: some 33,000 sequences, median “E-score (-0.5 to 0.5)” near -0.016, cut for the highest 2% near 0.32. The list comes from a sample in which the highest values are over-represented; it also holds similar and randomly drawn sequences.

target: T1, Stp1 (UniProt B3LFK1); test: PBM E-score (8-mer binding enrichment) (E-score (-0.5 to 0.5)); higher = stronger / more preferred TF binding; conditions: protein concentration: 200 nM; construct: GST-full length
T1 sequence: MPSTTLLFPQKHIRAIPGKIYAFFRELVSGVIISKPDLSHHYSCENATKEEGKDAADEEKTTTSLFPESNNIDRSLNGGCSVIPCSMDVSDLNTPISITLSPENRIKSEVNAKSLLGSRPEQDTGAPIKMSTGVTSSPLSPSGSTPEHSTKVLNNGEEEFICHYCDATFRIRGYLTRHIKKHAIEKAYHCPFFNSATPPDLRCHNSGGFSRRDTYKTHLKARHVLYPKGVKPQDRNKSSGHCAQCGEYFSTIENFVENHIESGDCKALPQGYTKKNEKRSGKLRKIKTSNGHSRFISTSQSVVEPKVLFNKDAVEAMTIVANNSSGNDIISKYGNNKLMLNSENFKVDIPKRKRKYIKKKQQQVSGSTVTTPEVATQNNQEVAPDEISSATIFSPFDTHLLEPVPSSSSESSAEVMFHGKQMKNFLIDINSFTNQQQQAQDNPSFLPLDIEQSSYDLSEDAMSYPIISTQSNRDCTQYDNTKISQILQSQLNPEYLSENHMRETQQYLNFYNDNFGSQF
Method in brief: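 Yeast transcription factors carrying a GST tag, as full-length proteins or DNA-binding domains, were produced by PURExpress in vitro transcription/translation. About 100-200 nM protein was applied to universal all-10-mer Agilent arrays, double-stranded by primer extension on fresh or once-stripped slides. Bound protein was detected with fluorescent anti-GST, and scans were normalised with masliner. The Universal PBM Analysis Suite gave each ungapped eight-base word, pooled with its reverse complement, an E-score, a modified Wilcoxon-Mann-Whitney statistic.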

Sequence	PBM E-score
AATGCGGC	0.435
GGCGCTAA	0.37
CACGCTAC	-0.0658
CGGCAGCC	0.216
GATGCGGA	0.104
ACTCAAGA	-0.0476
CGAGTCGA	-0.00477
ACGTGCGG	0.357
ATGGAAAC	-0.0997
ACCCGCGC	0.232
TAAGTCAA	-0.0101
CACCATAC	-0.0768
CGCGCTAA	0.227
CGGCCAGC	-0.206
ACTACTGA	-0.0374
ACACGCCA	0.0386
CTATGGTA	-0.0844
ACCGTCCC	-0.184
ATACGGGC	-0.0186
ACACCTTA	0.0262
AGCACTTG	-0.266
ACCGCCAT	0.0869
GAATTCTC	0.0702
GGTGGCTA	0.0168
CATTGCCA	-0.0509

Sequence	PBM E-score
AACACGGA	0.199
ATACAGCC	-0.0239
GCCGTGCA	0.478
ATGATCAT	0.17
CACGGGCA	0.231
ACAAACGC	0.252
CGCGGTGA	0.0941
AATTGCCG	0.341
CTGGGGGA	-0.35
GTCGCAAC	-0.0752
CCGCCGCG	0.437
AGCGCAAA	-0.0739
CATGATCG	-0.0196
AACGGCTT	0.366
AGCCAGCA	-0.297
GACACGCC	0.105
TGAGGCAA	0.234
CGATGCCA	0.105
GACGCCAC	0.0288
GAAGTGCC	0.309
AGCACGGA	0.114
GGCGGCCC	0.0299
CCCACGGG	-0.166
ACCCGCAC	0.129
AGGCTAAG	-0.0187

Sequence	PBM E-score
GGGGCACC	0.0924
TCCGTTCA	0.0192
GACGCCCC	-0.00392
AGAACGCT	-0.11
TCGCCGCA	0.448
ACAGCAGT	-0.0354
CGTGCCCA	0.235
AGGCGTCC	-0.0371
ATAGCGCG	0.136
AGAGCCGC	0.44
GCGCTCGA	0.0767
GCTCGCCC	-0.205
AGCCAGGC	-0.101
CTGGAGTC	-0.362
CAAACGGC	0.459
CACCCTAG	-0.172
GTCGACTA	0.157
ACCCTTTC	-0.15
ACATACGG	0.261
AGGCGCCA	0.353
AATATAAG	0.32
CGGCTCCC	0.187
CGAGGCAC	0.384
AAGGCAAG	0.0628
ATCAGTTG	0.00725

Sequence	PBM E-score
CGAACAGA	0.0325
CTACGGCA	0.473
CGGCACAA	0.405
ATGCCTCC	-0.0159
CTTTTCGA	0.174
AGCCCACT	-0.203
AGTGCCGG	0.211
GGGCGGTA	-0.128
GTGCTGCA	0.0505
ACCGCGCT	0.077
TCCGTGCA	0.258
ATCGTCTG	0.0798
AGTGCGGA	0.224
CGCGCCCA	0.213
GCTTGCCA	-0.0643
ACTGCCGG	0.0822
GGGCGTTA	0.206
AGCGGCAC	0.457
GCGGCATA	0.435
GTGTAGCA	-0.202
CGTGGCAG	0.239
CTTATTGC	0.0179
ACTCACAC	-0.063
AAGACCGA	-0.107
AGGCTGTA	0.0388

Sequence	PBM E-score
ACCGTGGA	0.0243
CGCCTCGA	0.205
AAGCTACT	-0.0664
CCTCGGAA	-0.0641
CCTTTTGC	0.214
CCGTGCCA	0.35
AGTACGGA	0.154
CGGCATAC	0.27
CCCGGCAG	-0.227
CGGCACGC	0.437
ATCTTAAA	-0.0445
TCATGGCA	-0.00249
AAGCGGAA	0.0259
CCATGAGA	-0.118
GAGGCAGA	-0.118
TAGTGCAA	0.0577
CTAGCGCC	0.16
CCCAACCC	-0.174
TAAGGCGA	0.315
ACCTTGTA	0.0137
AATGGCAT	0.356
GCCGCATA	0.457
TAAGATTA	0.0404
GCCATACC	-0.0417
CACATCGG	-0.152

Sequence	PBM E-score
GCTCGAAC	-0.0559
GAAACGGC	0.462
ACGGCGGG	0.289
ACGGCAAT	0.45
ACGGCGAA	0.465
CACCACGA	-0.0238
CGCCGTAA	0.418
ATACGGAA	0.268
TACTCTAA	0.034
CGCAAAGC	0.126
ACGGAGCT	0.087
AAGCACCC	-0.224
AGCGCGCC	0.196
GAAACGAC	0.0801
CGGCAAAA	0.357
TGGCTCAA	0.00085
AATATGCG	0.114
AAATGCCG	0.443
ATGCGGTC	0.0837
AACGGCGT	0.448
CCTAAGCC	-0.355
AGCGGCAT	0.406
GCCCTATA	0.206
AAAAGGCC	0.174
AAAAGGCG	0.34

Sequence	PBM E-score
AGGCTCCA	-0.0273
ATGATGCC	0.337
GACCAGCC	-0.259
GAATCGGC	0.268
CGGCGACA	0.369
GAACGTAA	0.0655
GGCGGCAA	0.286
CAGCAATG	-0.194
TCCCGTAA	-0.0808
GTCGCCGA	0.0933
GGGTTCCA	-0.286
CTCGGTTA	-0.119
ACGTCGTG	-0.00714
ACTGTCCT	-0.097
AGACCTCG	-0.157
CCGGCAGA	-0.0739
CACTGGGG	-0.231
GGCCGTAC	0.424
AGCGGCTA	0.165
CTGCACGC	-0.0205
GGCGGCTA	0.207
CCTACCTA	-0.0899
